Results filed as inconclusive are left out. Active and inactive are the calls of the source. Unless noted, calls come from the whole dose curve; as a rule, active = well fitted curve in the direction sought with a large enough effect; inconclusive = small, poorly fitted or top-dose-only effect, or another doubt; inactive = no such curve, though single readings can be large; an effect the other way counts as inactive or inconclusive.
Target: Cytochrome P450 2C19 (Homo sapiens) (UniProt P33261)
Test: qHTS Assay for Inhibitors and Substrates of Cytochrome P450 2C19 (AID 899); note: nearly all actives have a fitted effect of over 60% in size; note: potency is the fitted concentration of half-maximal effect
Conditions: recombinant CYP2C19, luciferin-H EGE luminescence; series mostly up to 11.4 µM
Procedure, shortened: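 5nM enzyme + 10uM Luciferin-H EGE (=KM), 50mM KPO4; cpd pin-transferred, 10 min 37C; NADPH regen, 60 min 37C; stopped w/ luciferin detection reagent, 20 min; luminescence. Normalized to 57uM ketoconazole (AC100).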

Chain of Cytochrome P450 2C19 (Homo sapiens) (P33261 whole entry, looked up): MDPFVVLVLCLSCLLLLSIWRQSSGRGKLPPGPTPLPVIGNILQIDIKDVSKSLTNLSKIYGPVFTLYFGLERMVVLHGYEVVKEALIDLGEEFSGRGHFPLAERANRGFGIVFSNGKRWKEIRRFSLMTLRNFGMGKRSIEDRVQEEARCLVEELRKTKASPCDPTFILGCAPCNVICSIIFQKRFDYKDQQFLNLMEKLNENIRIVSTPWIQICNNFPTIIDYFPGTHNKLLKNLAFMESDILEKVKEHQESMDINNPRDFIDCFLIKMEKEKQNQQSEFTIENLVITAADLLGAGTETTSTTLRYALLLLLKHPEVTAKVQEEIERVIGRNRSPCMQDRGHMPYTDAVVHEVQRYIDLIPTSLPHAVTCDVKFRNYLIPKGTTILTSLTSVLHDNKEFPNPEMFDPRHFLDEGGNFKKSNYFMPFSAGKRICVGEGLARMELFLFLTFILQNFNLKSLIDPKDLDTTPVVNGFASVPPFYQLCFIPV

Potency, inactive:
CC1CCC2C(=O)N3C(CCC(C)[C@H]3c3ccccc3Br)C(=O)N2C1c1ccccc1Br (stereo partly specified)
O=C1[C@@H]2[C@H]3[C@H](O)[C@H](O)C/C(=N/OC[C@@H](O)COCc4ccco4)[C@@H]3CC[C@H]2C(=O)N1c1ccc(F)cc1F
CCOC(=O)OCC1OC(C#Cc2ccc(Br)cc2)C=CC1OC(=O)OCC (stereo unspecified)
CC(=O)OC[C@@H]1O[C@@H](O/N=C2/C[C@@H](O)[C@@H](O)[C@@H]3[C@@H]4C(=O)N(c5cccc(Oc6ccccc6)c5)C(=O)[C@H]4CC[C@H]23)[C@H](OC(C)=O)[C@H](OC(C)=O)[C@@H]1OC(C)=O
O=C1[C@@H]2[C@H]3[C@H](O)[C@H](O)C/C(=N/OC[C@@H](O)COCc4ccco4)[C@H]3CC[C@H]2C(=O)N1c1ccc(F)cc1F

Potency, active:
CCC12C=C(/C=C/c3ccccc3)C(CC)(C1)C(c1ccccc1)CC2=O (stereo unspecified) 5010 nM
COC(=O)NC(/C(C(=O)OC)=C(\C)NCc1ccccc1)c1ccc2ccccc2c1 (stereo unspecified) 63.1 nM
CC/C=C\CC[C@H](OC(=O)c1ccc(Br)cc1)C1=CCCCC1=O 2000 nM
CCC[C@@H]1C[C@@]1(CCC)C(NC(=O)OCc1ccccc1)c1ccc(-c2ccccc2)cc1 (stereo partly specified) 1260 nM
CC(C)CO/N=C1/C[C@@H](O)[C@@H](O)[C@@H]2[C@@H]3C(=O)N(Cc4ccc5c(c4)OCO5)C(=O)[C@H]3CC[C@H]12 3980 nM

Test system: not listed separately
Test: Confirmation and Secondary Assay for Modulators of Hemoglobin Beta Chain Splicing at IVS2 654 locus (AID 910);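 note: HeLa cells stably carrying EGFP split by mutant beta-globin IVS2-654 intron; per-well total GFP intensity by laser scanning cytometry after 2-day treatment; % of control where 0% means no effect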
Conditions: HeLa EGFP-654 splicing reporter, GFP fluorescence, 48 h; series mostly up to 46.1 µM
Procedure, shortened: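 Readout: per-well total peak green fluorescence (488 nm ex, 500–520 nm em) from objects 5–250 µm, reflecting correct splicing of an EGFP-654 reporter. Compounds were applied for 2 days at 37 °C to overnight-plated HeLa EGFP-654 cells; controls were DMSO and 500 nM IVS2-654 PNA.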

outcome, inactive:
CC1(C)CC[C@]2(C(=O)O)C(O)C[C@@]3(C)C(=CCC4[C@@]5(C)CCC(O)C(C)(C)C5CC[C@@]43C)C2C1 (stereo partly specified)
CCC1CN2CCc3cc(OC)c(OC)cc3C2CC1CC1NCCc2cc(OC)c(OC)cc21 (stereo unspecified)
COc1cc(C2c3cc4c(cc3C(O)[C@H]3COC(=O)C23)OCO4)cc(OC)c1OC (stereo partly specified)
C=CC(C1=CC(=O)C(OC)=C(OC)C1=O)c1ccccc1 (stereo unspecified)
CNC1CCC(c2ccc(Cl)c(Cl)c2)c2ccccc21 (stereo unspecified)
CC(C)c1c(O)ccc2c1CCC1C(C)(C)CCC[C@@]21C (stereo partly specified)
COc1ccc(-c2coc3c(OC)c(OC)cc(O)c3c2=O)cc1
C#CCCCCCCCCCCCC(O)CC(O)COC(C)=O (stereo unspecified)
COc1c(CC(=O)c2cc3c(cc2O)OC(C)(C)C(O)C3)ccc2c1C=CC(C)(C)O2 (stereo unspecified)

Test system: not listed separately
Test: qHTS Assay for Identification of Small Molecule Agonists for Hypoxia Response Element Signaling Pathway (AID 914; active = well fitted activation curve with a large enough effect in the signal ratio, with a control signal flat, not every such curve was filed as active; the % refers to the signal ratio; note: % of control where 0% means no effect)
Conditions: ME-180 (cervical carcinoma) HRE-bla reporter, beta-lactamase ratio, CoCl2, 17 h; stronger effect = higher value
Procedure, shortened: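 Cells were plated overnight, pin-dosed with compound in a titration series, co-stimulated with EC50 CoCl2 and incubated 17 hours at 37 degrees Celsius. CCF4 substrate was then loaded, and AC50 values came from the 460nm/530nm ratio.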

activation, inactive:
C/C(CCN1CCc2nc(-c3ccccc3)c(-c3ccccc3)cc2C1)=N\O[C@@H](C)c1cc(-c2c(C)cc(C)cc2C)no1 20.9%
CCCNC(=O)OC[C@@H]1O[C@H](CCON=C(C)C)C=C[C@@H]1Oc1ccc(OC)cc1 -3.17%
CCN1C(=O)[C@H]2[C@H]3[C@H](O)[C@H](O)C/C(=N/O[C@@H](C)c4cn([C@H](CO)Cc5ccccc5)nn4)[C@@H]3CC[C@@H]2C1=O 1.7%
CO[C@H]1COC(=O)C/C=C\[C@@H](C)COC(=O)[C@@H](OCc2ccccc2)/C=C\[C@@H]1C -3.25%
CC(C)=CCC/C(C)=C/CO/N=C1/[C@H]2O[C@@H]2[C@@H](O)[C@H]2[C@H]1CCn1c(=O)n(Cc3cc4c(cc3Cl)OCO4)c(=O)n12 3.23%
C=CC[C@@H]1C=C[C@@H](O/N=C\C[C@@H]2C=C[C@H](OC(C)=O)[C@H](COC(C)=O)O2)[C@@H](CO)O1 4.01%

Test system: not listed separately
Test: Confirmation and Secondary Assay for Modulators of Hemoglobin Beta Chain Splicing at IVS2 705 locus (AID 930);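 note: HeLa cells stably expressing the EGFP-705 splicing reporter; GFP fluorescence per well restored by corrected splicing of the IVS2-705 intron in EGFP; % of control where 0% means no effect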
Conditions: HeLa EGFP-705 splicing reporter, GFP fluorescence, 48 h; series mostly up to 46.1 µM
Procedure, shortened: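 Splice-correction reporter: EGFP cDNA split by beta-globin intron 2 bearing the 705 mutation, stably in HeLa. Compound incubation 2 days, 37C; fluorescent objects 5-250 µm summed per well.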

outcome, inactive:
CCC1CN2CCc3cc(OC)c(OC)cc3C2CC1CC1NCCc2cc(OC)c(OC)cc21 (stereo unspecified)
C=CC(C1=CC(=O)C(OC)=C(OC)C1=O)c1ccccc1 (stereo unspecified)
CC(C)c1c(O)ccc2c1CCC1C(C)(C)CCC[C@@]21C (stereo partly specified)
COc1ccc(-c2coc3c(OC)c(OC)cc(O)c3c2=O)cc1
C#CCCCCCCCCCCCC(O)CC(O)COC(C)=O (stereo unspecified)
COc1c(CC(=O)c2cc3c(cc2O)OC(C)(C)C(O)C3)ccc2c1C=CC(C)(C)O2 (stereo unspecified)
